# Measured values reported in the supplement of paper PMC4894684.
# Where a name gives a salt, the structure may show the parent alone. ± gives the standard deviation of the averaged measurements.
# Test system: Toxoplasma gondii RH (in HFF)
# Assay: parasite growth relative to the screen mean (all compounds = 100%); higher = less inhibition of parasite growth
# Settings: 5 µM; 72 h; oxygen 21 %
# Procedure, shortened: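 RH β-Gal–GFP Toxoplasma at MOI 1:5 was used to infect confluent human foreskin fibroblasts in 96-well plates within 2 h of pin-transferring compounds to 5 µM final. After 72 h at 21% O2, parasite number was determined by CPRG β-Gal assay against standard curves on the same plate. Growth is relative to the screen mean and averaged over two screens, with all compounds = 100%.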
row,SMILES,parasite growth
1,Cc1cc(NC(=O)Nc2ccc(N(C)C)cc2)c2cc(F)cc(F)c2n1,159 ± 3.7%
2,Cc1cc(C(C)(C)C)c(O)c(C)c1CC1=NCCN1 [Oxymetazoline hydrochloride],196 ± 16%
3,C/C(=N\NC(=O)C1C(=O)NCC1c1ccccc1)c1cccc(Br)c1 (stereo not drawn),147 ± 29%
4,CC(=O)N1CCN(c2ccc(OCC3COC(Cn4ccnc4)(c4ccc(Cl)cc4Cl)O3)cc2)CC1 (stereo not drawn) [Ketoconazole],186 ± 29%
5,COc1cccc2c1C(=O)c1c(O)c3c(c(O)c1C2=O)C[C@@](O)(C(=O)CO)C[C@@H]3O[C@H]1C[C@H](N)[C@H](O)[C@H](C)O1 [Doxorubicin hydrochloride],18.4 ± 7.7%
6,N#Cc1ccccc1OCC(O)CNCCNC(=O)Nc1ccccc1 (stereo not drawn),137 ± 18%
7,CCO/C(O)=C1\C(C)=NC(c2ccccc2)=C(C(=O)OCc2ccc([N+](=O)[O-])cc2)C1C#Cc1ccccc1 (stereo not drawn),67.4 ± 16%
8,CC[N+](C)(CC)CC(=O)Nc1c(C)cccc1C [N-Methyllidocaine iodide],119 ± 24%
9,c1ccc2cc(C3=NCCN3)ncc2c1 [BU 226 hydrochloride],126 ± 3.6%
10,O=C(NCCCCN1CCN(c2cccc(Cl)c2Cl)CC1)c1ccc2c(c1)Cc1ccccc1-2,92.71 ± 0.75%
11,COc1cc2nc(N3CCN(C(=O)C4CCCO4)CC3)nc(N)c2cc1OC (stereo not drawn) [Terazosin hydrochloride],122 ± 12%
12,Cc1nc2sccn2c(=O)c1CCN1CCC(=C(c2ccc(F)cc2)c2ccc(F)cc2)CC1 [Ritanserin],123 ± 15%
13,CCCCCCCC/C=C\CCCCCCCC(=O)NCCO [Oleylethanolamide],135 ± 21%
